Potency and activity change, negative = inhibition data for 40 compounds are collected here from PubChem BioAssay (Tox21).

Each structure is given as a SMILES string. Records with an inconclusive call do not appear. Entries that show only a call come without a potency. Values without a mark were called inactive. Active and inactive are the calls of the source. Calls come from the whole dose curve; as a rule, active = well fitted inhibition curve with a large enough effect in the repeat runs; inconclusive = weak or mixed curves; inactive = no such curve, though single readings can be large or run the other way.
Potency is the fitted concentration of half-maximal effect.

In this assay the target is Cytochrome P450 3A4 (Homo sapiens) (UniProt P08684). Nature of the assay: Cytochrome P450 Family 3 Subfamily A Member 4 (CYP3A4) small molecule antagonists: luciferase reporter qHTS assay (AID 1671201). Note: nearly all actives have a fitted effect of over 50% in size. Particulars: P450-Glo CYP3A4 enzyme, luciferin luminescence, 1 h; series mostly up to 115 µM. The source says: National Center for Advancing Translational Sciences [NCATS]
Chain of Cytochrome P450 3A4 (Homo sapiens) (P08684 whole entry, looked up): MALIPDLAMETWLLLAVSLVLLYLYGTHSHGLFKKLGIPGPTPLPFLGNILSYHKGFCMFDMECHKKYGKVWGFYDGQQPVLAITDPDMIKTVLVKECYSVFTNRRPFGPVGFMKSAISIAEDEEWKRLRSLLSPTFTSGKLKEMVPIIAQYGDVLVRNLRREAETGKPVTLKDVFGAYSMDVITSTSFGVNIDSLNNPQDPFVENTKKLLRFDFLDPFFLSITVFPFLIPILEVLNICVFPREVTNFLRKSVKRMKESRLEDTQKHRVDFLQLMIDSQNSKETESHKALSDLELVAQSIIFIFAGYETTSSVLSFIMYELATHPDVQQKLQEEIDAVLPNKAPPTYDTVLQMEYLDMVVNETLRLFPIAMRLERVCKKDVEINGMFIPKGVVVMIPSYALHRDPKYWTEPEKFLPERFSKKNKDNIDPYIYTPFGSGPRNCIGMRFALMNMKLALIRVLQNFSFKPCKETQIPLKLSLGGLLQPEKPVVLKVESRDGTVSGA
U.S. Environmental Protection Agency [EPA]
National Institutes of Environmental Health Sciences [NIEHS]
National Toxicology Program [NTP]
U.S. Food and Drug Administration [FDA]
Cytochrome P450 (CYP) enzymes are membrane-bound hemeproteins that play a key role in metabolism of drugs and xenobiotics. Evaluation of the effect of chemicals on CYP isozymes is useful to minimize the adverse drug reactions and toxicities in drug development process. Tox21 chemicals were tested for their effect on CYP enzyme activities by using P450-Glo (TM) screening systems (Promega Corporation, Madison, WI). These systems provide a luminescent method containing proluciferin substrates and are converted to luciferin products by CYP isozymes. The luciferin products formed are detected with a luciferin detection reagent, and the amount of light produced is proportional to CYP activity. P450-Glo (TM) CYP3A4 screening system (Catalog. No. V9910) was used to detect the compounds that interfere in CYP3A4 activity. The positive control compound used for CYP3A4 assay is ketoconazole (Sigma-Aldrich, St. Louis, MO).
Tox21 Assay Protocol Summary:
Two ul of enzyme-substrate mix was dispensed into medium binding white/solid 1536-well plates (Greiner Bio-One North America Inc., Monroe, NC) using a BioRaptr Flying Reagent Dispenser (FRD, Beckman Coulter, Brea, CA). Compounds dissolved in DMSO and positive control (ketoconazole) were transferred to the assay plates at 23 nl using a Pintool station (Wako, San Diego, CA). The assay plates were incubated at room temperature for 10 min. Then 2 ul of NADPH regeneration solution was added to each well of the assay plates using an FRD and incubated at room temperature for 1 h. The reaction was stopped by adding 4 ul of detection reagent using an FRD and after 20 min incubation at room temperature the luminescence signal was measured using a ViewLux plate reader (Perkin Elmer, Shelton, CT). Data were expressed as relative luminescence units.
A general note: A reporter such as luciferase makes a cellular process visible.
On to `Clc1cc(Cl)c(Cl)c(Cl)c1Cl`, for which the Potency result was “inactive”.
In the case of `CC(CN1CC(=O)NC(=O)C1)N1CC(=O)NC(=O)C1` (stereo not given), the Potency entry is “inactive”.
The same measure, in the same setting: in the case of `CCOC(=O)c1ccc(N(C)C)cc1` it was “inactive”.
As for `NC[C@H]1O[C@H](O[C@H]2[C@H](O)[C@@H](O[C@H]3O[C@H](CO)[C@@H](O)[C@H](N)[C@H]3O)[C@H](N)C[C@@H]2N)[C@H](N)[C@@H](O)[C@@H]1O`, the activity change, negative = inhibition is 6.04% [at 23.6 µM].
For the compound `COc1cc(NS(=O)(=O)c2ccc(N)cc2)ncn1`, the Potency result is “inactive”.
On the same count and under the same terms, for `Nc1nc(Cl)cc(Cl)n1` the value was “inactive”.
For the compound `CC1(C)CC(N)CC(C)(C)N1`, the Potency entry is “inactive”.
On to `C[n+]1ccccc1/C=N/O`, for which the Potency result was “inactive”.
In the case of `COC(=O)N/N=C/c1c[n+]([O-])c2ccccc2[n+]1[O-]`, the Potency result was “inactive”.
In the case of `BrCCOc1ccccc1`, the Potency result was “inactive”.
The same measure, in the same setting: in the case of `CCCC(C)C(O)CC` (stereo not given) it was “inactive”; in that of `O=C(O)Cc1ccccc1Oc1ccc(Cl)cc1Cl`, “inactive”; in that of `CC(C)(C)C(=O)NCCCC(=O)O`, “inactive”.
Still for that read-out and setting: for `CCCCOCCCC` the value was “inactive”.
On the same count and under the same terms, for `O=C[C@@H](O)[C@H](O)[C@H](O)CO` the value was “inactive”.
For the compound `Cc1cc(N)no1`, the Potency result was “inactive”.
On the same count and under the same terms, in the case of `CC(C)c1cc(C(C)C)cc(C(C)C)c1` it was “inactive”; in that of `CCOC(=O)CC`, “inactive”; in that of `CCOC(=O)CC(C(C)=O)C(C)=O`, “inactive”.
On the same count and under the same terms, in the case of `CCCCCCCCCCCC(C)=O` it was “inactive”; in that of `NCC1CCC(C(=O)Oc2ccc(CCC(=O)O)cc2)CC1` (stereo not given), “inactive”.
On the same count and under the same terms, in the case of `CCCCCCC(O)CO` (stereo not given) it was “inactive”.
As for `CC1(C)C(=O)C(C)(C)C1=O`, the Potency entry was “inactive”.
Same read-out and setting: in the case of `CC(C)(C)C(=O)CC(=O)C(C)(C)C` it was “inactive”.
In the case of `CC(C)CC(O)Cc1ccccc1` (stereo not given), the Potency result was “inactive”.
With `CC(C)=CCC/C(C)=C\C#N`, the Potency result is “inactive”.
Same read-out and setting: in the case of `O=S(=O)(O)c1cc(I)c(O)c2ncccc12` it was “inactive”; in that of `CCOC(=O)[C@H](CCc1ccccc1)N[C@H]1CS[C@H](c2cccs2)CN(CC(=O)O)C1=O`, “inactive”; in that of `CCCOc1ccc(C(=O)OCCN(CC)CC)cc1N`, “inactive”.
Same read-out and setting: for `O=Cc1ccccc1S(=O)(=O)O` the value was “inactive”; for `Cc1cc(=O)oc2cc(O[C@@H]3SC[C@@H](O)[C@H](O)[C@H]3O)ccc12`, “inactive”; for `C/C(=N\O)c1ccc(OCC(=O)N2CCCCC2)cc1`, “inactive”.
With `CCCCCCCCCCCCCCCC(=O)OC`, the activity change, negative = inhibition is 2.42% [at 23.6 µM].
On to `C=CCn1cc[n+](C)c1`, for which the Potency entry is “inactive”.
Turning to `C[C@@H]1NC(=O)[C@@H](N)CNC(=O)[C@H](C2CCNC(N)=N2)NC(=O)/C(=C/NC(N)=O)NC(=O)[C@H](CNC(=O)C[C@@H](N)CCCN)NC1=O` (stereo not given in full), the activity change, negative = inhibition is 1.92% [at 0.435 µM].
Turning to `COc1cc(S(N)(=O)=O)cc(C(=O)O)c1OC`, the Potency entry is “inactive”.
Same read-out and setting: in the case of `Cc1ccc(O)c(C(=O)c2ccccc2)c1` it was 32 µM (active).
On the same count and under the same terms, for `COC(=O)c1ccc(NC(C)=O)cc1OC` the value was “inactive”; for `CN(C)CCc1c[nH]c2ccc(CS(=O)(=O)N3CCCC3)cc12`, “inactive”.
The same measure, in the same setting: in the case of `O=C(O)COc1ccc2ccccc2c1` it was “inactive”.
